Reference: article PMC7862700, “An all-to-all approach to the identification of sequence-specific readers for epigenetic DNA modifications on cytosine”

Experiments:
Experiment in all cases: DAPPL (digital affinity profiling via proximity ligation, sequencing); 10 mM Tris-HCl pH 7.5, 50 mM NaCl, 1 mM DTT, 4% glycerol, room temperature, 30 min; GST-TFs on glutathione beads, 16-mer random dsDNA library, 0.1% formaldehyde crosslink after washing; high values mean tight binding
FLI1 = molecular target: T1, FLI1 (Homo sapiens, UniProt Q01543 1-452); conditions: protein: recombinant; tags: N-terminal GST; dsDNA, one strand shown
T1 sequence: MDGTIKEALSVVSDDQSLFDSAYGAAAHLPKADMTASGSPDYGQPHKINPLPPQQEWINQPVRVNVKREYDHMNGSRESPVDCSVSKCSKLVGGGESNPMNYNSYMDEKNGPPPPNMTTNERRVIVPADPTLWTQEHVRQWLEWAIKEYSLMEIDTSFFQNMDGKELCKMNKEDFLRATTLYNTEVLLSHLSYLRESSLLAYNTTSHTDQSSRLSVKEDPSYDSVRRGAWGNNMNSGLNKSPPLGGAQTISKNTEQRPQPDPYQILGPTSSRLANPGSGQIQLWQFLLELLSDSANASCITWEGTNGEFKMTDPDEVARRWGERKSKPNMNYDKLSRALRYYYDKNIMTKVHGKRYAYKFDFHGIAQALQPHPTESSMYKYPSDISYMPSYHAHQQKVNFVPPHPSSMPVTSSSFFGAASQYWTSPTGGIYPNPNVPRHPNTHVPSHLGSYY
Method in brief: (§1)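 Human transcription factors fused to GST were expressed in yeast, captured on glutathione beads, given DNA barcodes and pooled with a GST-only negative control. Pools were incubated with 200 nmole of a 16-mer random double-stranded DNA library in Tris/NaCl/DTT/glycerol buffer at room temperature for 30 min. They were then washed, crosslinked with 0.1% formaldehyde, proximity-ligated (BsaI/T4 ligase, 1 h, 37 °C), PCR-amplified and sequenced on an Illumina NextSeq500. Binding signal is each 6-mer's read frequency for a factor divided by its frequency for the GST control.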

ELK1 = molecular target: T2, ELK1 (Homo sapiens, UniProt P19419 1-428); conditions: protein: recombinant; tags: N-terminal GST; dsDNA, one strand shown
T2 sequence: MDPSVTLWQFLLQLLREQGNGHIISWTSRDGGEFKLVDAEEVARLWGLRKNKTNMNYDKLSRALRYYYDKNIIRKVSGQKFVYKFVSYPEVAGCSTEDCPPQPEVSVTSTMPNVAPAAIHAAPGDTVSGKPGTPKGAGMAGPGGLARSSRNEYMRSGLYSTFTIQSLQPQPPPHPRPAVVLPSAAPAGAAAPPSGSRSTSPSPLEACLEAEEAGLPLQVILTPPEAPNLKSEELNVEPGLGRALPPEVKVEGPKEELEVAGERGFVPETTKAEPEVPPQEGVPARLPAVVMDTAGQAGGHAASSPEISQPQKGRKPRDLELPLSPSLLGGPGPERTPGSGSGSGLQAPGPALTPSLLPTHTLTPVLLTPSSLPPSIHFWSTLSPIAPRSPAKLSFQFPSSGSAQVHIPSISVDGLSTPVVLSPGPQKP
Method in brief: as §1

GABPA = molecular target: T3, GABPA (Homo sapiens, UniProt Q06546 1-454); conditions: protein: recombinant; tags: N-terminal GST; dsDNA, one strand shown
T3 sequence: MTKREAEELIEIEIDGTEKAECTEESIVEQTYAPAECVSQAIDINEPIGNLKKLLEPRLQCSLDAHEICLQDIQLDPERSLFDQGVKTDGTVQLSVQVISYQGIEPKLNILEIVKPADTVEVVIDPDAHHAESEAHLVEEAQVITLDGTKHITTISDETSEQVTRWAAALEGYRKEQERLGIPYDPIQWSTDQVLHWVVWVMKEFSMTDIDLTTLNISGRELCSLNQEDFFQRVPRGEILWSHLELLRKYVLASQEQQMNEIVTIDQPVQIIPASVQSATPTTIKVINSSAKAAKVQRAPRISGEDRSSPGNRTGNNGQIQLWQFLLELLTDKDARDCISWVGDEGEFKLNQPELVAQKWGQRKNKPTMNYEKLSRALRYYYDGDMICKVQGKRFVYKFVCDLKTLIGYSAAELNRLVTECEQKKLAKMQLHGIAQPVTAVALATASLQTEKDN
Method in brief: as §1

ERG = molecular target: T4, ERG (Homo sapiens, UniProt P11308 1-479); conditions: protein: recombinant; tags: N-terminal GST; dsDNA, one strand shown
T4 sequence: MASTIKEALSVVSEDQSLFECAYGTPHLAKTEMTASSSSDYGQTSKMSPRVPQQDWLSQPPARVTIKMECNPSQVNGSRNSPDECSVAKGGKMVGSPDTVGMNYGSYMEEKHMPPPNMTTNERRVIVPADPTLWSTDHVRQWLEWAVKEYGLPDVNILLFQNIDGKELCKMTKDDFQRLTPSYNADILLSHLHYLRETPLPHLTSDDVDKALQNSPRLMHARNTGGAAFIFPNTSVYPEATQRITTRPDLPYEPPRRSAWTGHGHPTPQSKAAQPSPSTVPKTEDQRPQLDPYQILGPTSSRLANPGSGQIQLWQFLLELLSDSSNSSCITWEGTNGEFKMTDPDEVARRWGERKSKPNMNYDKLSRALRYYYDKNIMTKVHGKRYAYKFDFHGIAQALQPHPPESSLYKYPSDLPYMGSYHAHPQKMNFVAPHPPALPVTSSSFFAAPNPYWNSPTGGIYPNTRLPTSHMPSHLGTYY
Method in brief: as §1

ELF1 = ELF1 (Homo sapiens, UniProt P32519 1-619); conditions: protein: recombinant; tags: N-terminal GST; dsDNA, one strand shown
Method in brief: as §1

EHF = molecular target: T5, EHF (Homo sapiens, UniProt Q9NZC4 1-300); conditions: protein: recombinant; tags: N-terminal GST; dsDNA, one strand shown
T5 sequence: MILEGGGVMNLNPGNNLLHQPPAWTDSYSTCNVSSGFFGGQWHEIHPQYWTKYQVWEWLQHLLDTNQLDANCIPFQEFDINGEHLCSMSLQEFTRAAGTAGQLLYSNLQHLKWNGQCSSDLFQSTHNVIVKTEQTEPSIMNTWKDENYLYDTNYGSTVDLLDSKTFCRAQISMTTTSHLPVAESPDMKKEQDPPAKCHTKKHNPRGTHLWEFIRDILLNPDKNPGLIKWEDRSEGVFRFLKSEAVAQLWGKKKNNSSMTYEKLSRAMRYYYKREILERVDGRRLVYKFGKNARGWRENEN
Method in brief: as §1

SPI1 = SPI1 (Homo sapiens, UniProt P17947 1-270); conditions: protein: recombinant; tags: N-terminal GST; dsDNA, one strand shown
Method in brief: as §1

SPIB = SPIB (Homo sapiens, UniProt Q01892 1-262); conditions: protein: recombinant; tags: N-terminal GST; dsDNA, one strand shown
Method in brief: as §1

ELK3 = molecular target: T6, ELK3 (Homo sapiens, UniProt P41970 1-407); conditions: protein: recombinant; tags: N-terminal GST; dsDNA, one strand shown
T6 sequence: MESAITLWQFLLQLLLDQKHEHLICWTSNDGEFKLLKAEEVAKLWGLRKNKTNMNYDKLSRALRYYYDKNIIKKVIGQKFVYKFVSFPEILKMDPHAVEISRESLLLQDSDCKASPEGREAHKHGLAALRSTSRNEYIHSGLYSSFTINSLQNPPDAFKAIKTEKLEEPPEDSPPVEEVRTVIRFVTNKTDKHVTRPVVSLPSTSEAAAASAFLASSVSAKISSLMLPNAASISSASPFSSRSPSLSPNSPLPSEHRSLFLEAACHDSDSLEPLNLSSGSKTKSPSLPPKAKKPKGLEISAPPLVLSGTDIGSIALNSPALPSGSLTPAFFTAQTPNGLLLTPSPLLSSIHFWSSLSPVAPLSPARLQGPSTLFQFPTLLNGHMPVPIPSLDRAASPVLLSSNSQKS
Method in brief: as §1

FEV = molecular target: T7, FEV (Homo sapiens, UniProt Q99581 1-238); conditions: protein: recombinant; tags: N-terminal GST; dsDNA, one strand shown
T7 sequence: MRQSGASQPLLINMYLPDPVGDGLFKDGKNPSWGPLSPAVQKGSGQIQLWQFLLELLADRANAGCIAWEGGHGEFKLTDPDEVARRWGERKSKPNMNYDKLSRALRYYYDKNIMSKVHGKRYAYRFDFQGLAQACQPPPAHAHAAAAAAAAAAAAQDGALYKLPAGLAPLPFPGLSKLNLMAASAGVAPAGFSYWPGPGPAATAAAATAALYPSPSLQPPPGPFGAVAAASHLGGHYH
Method in brief: as §1

ETV5 = ETV5 (Homo sapiens, UniProt P41161 1-510); conditions: protein: recombinant; tags: N-terminal GST; dsDNA, one strand shown
Method in brief: as §1

HSF1 = HSF1 (Homo sapiens, UniProt Q00613 1-529); conditions: protein: recombinant; tags: N-terminal GST; chain copies: 3; dsDNA, one strand shown
Method in brief: as §1

SPIC = molecular target: T8, SPIC (Homo sapiens, UniProt Q8N5J4 1-248); conditions: protein: recombinant; tags: N-terminal GST; dsDNA, one strand shown
T8 sequence: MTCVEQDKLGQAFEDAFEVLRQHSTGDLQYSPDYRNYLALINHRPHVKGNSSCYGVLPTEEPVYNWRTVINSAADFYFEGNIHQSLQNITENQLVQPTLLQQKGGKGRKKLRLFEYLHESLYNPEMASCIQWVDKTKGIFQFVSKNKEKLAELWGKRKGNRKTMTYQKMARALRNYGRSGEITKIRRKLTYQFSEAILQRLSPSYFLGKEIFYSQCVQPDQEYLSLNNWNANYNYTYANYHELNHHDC
Method in brief: as §1

ELF4 = ELF4 (Homo sapiens, UniProt Q99607 1-663); conditions: protein: recombinant; tags: N-terminal GST; dsDNA, one strand shown
Method in brief: as §1

ELK4 = molecular target: T9, ELK4 (Homo sapiens, UniProt P28324-2 1-405); conditions: protein: recombinant; tags: N-terminal GST; dsDNA, one strand shown
T9 sequence: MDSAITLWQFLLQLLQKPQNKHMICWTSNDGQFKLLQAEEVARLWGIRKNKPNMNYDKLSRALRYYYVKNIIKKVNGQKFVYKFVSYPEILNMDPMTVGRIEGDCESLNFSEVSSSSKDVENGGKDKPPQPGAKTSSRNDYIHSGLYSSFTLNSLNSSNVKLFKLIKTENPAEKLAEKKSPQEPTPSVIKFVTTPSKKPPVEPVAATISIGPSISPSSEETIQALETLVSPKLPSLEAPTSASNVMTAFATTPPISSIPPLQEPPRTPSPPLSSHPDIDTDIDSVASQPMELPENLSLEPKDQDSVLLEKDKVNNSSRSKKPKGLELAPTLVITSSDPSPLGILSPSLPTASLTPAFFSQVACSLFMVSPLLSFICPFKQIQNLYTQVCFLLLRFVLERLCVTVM
Method in brief: as §1

ETV2 = molecular target: T10, ETV2 (Homo sapiens, UniProt O00321 1-342); conditions: protein: recombinant; tags: N-terminal GST; dsDNA, one strand shown
T10 sequence: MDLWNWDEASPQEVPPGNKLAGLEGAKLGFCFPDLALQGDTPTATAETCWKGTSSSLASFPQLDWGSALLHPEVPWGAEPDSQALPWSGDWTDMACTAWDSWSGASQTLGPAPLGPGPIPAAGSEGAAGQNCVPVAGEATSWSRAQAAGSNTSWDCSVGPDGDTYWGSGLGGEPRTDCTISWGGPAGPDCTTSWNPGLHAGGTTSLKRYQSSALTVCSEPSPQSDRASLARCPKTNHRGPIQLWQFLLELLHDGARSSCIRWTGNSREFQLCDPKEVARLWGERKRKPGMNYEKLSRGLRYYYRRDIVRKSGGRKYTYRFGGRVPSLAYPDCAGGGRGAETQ
Method in brief: as §1

ELF3 = molecular target: T11, ELF3 (Homo sapiens, UniProt P78545 1-371); conditions: protein: recombinant; tags: N-terminal GST; dsDNA, one strand shown
T11 sequence: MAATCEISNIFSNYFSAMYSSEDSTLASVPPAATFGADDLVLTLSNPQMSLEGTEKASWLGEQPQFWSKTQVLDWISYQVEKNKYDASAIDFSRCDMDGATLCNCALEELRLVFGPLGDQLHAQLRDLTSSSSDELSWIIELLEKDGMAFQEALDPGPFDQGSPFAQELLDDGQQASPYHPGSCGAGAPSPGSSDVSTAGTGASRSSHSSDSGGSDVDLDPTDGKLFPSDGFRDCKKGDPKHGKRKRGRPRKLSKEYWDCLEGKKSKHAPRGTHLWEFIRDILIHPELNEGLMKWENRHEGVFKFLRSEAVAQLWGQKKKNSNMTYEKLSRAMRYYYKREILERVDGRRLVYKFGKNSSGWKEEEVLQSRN
Method in brief: as §1

CRX = CRX (Homo sapiens, UniProt O43186 1-299); conditions: protein: recombinant; tags: N-terminal GST; dsDNA, one strand shown
Method in brief: as §1

ETV1 = ETV1 (Homo sapiens, UniProt P50549 1-477); conditions: protein: recombinant; tags: N-terminal GST; dsDNA, one strand shown
Method in brief: as §1

Sequence of ELF1 (P32519 whole entry): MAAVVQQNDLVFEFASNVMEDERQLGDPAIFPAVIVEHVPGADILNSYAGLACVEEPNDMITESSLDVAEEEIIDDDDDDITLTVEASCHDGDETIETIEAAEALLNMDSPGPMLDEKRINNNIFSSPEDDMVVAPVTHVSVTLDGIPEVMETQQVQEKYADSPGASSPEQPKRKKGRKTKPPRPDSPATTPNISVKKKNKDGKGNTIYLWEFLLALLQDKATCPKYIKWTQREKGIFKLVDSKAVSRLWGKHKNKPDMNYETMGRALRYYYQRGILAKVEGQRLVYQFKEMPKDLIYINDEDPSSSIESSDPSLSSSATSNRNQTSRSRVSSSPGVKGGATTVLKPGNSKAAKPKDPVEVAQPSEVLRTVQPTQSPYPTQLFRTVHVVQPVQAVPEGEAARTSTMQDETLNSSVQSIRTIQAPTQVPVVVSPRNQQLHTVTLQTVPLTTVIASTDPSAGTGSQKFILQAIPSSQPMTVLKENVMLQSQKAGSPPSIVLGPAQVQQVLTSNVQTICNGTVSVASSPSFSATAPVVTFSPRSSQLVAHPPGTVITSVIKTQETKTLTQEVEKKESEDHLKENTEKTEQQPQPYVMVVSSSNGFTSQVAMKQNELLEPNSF
Sequence of ETV5 (P41161 whole entry): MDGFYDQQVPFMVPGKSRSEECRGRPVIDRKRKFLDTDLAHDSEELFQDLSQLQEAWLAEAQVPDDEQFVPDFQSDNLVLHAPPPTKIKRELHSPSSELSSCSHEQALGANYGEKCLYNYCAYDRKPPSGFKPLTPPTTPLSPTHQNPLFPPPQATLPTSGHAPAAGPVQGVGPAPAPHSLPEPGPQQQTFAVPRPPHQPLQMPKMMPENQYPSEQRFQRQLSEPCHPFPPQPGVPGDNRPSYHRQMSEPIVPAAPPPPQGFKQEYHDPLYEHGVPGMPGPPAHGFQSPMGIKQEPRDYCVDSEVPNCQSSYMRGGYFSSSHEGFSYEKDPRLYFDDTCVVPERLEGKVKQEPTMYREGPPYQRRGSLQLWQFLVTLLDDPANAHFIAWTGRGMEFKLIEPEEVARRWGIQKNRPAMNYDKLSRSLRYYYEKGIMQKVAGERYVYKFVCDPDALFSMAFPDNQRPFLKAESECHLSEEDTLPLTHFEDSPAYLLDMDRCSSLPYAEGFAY
Sequence of HSF1 (Q00613 whole entry): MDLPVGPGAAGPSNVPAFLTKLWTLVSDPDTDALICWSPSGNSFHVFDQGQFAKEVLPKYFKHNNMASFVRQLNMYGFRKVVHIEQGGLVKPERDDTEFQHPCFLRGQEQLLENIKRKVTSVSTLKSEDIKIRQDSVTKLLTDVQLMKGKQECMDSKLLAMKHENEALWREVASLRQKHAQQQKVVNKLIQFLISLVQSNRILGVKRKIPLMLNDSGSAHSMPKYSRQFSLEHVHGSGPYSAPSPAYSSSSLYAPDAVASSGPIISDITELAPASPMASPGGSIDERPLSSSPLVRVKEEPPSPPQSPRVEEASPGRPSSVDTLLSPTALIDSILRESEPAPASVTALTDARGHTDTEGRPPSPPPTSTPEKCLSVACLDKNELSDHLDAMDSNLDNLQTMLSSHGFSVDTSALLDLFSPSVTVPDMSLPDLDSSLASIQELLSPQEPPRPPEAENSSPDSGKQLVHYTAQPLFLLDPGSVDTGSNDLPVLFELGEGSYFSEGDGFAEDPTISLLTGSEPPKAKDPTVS
Sequence of ETV1 (P50549 whole entry): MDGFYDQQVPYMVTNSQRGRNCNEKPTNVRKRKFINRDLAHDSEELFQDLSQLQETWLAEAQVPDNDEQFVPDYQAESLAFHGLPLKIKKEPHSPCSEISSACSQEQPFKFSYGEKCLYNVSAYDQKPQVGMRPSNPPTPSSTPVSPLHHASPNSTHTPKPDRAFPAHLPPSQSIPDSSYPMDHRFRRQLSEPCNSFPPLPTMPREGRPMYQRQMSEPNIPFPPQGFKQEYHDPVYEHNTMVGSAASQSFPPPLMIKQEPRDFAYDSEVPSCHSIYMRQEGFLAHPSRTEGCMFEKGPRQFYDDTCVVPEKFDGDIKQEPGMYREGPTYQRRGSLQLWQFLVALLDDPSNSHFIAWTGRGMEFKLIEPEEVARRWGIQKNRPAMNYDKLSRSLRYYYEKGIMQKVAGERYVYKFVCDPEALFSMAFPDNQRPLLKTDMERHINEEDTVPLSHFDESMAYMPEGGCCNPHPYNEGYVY
Sequence of ELF4 (Q99607 whole entry): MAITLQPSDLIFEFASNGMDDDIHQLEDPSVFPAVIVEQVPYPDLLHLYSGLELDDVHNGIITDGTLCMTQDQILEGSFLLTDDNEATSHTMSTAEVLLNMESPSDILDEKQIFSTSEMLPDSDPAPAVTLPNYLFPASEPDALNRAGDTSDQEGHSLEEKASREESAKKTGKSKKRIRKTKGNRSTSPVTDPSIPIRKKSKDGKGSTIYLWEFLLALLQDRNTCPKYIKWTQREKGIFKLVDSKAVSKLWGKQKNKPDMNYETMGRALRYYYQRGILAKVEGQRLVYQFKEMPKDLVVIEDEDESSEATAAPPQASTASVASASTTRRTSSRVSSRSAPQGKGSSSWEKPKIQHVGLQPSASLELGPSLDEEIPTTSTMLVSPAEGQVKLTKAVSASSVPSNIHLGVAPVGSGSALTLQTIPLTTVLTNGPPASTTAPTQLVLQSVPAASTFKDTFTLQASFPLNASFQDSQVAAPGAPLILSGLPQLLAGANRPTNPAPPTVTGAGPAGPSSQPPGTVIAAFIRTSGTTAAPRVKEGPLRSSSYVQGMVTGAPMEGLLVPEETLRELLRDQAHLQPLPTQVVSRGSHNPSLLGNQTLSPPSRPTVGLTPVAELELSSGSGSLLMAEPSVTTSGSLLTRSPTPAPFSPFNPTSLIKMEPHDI
Sequence of CRX (O43186 whole entry): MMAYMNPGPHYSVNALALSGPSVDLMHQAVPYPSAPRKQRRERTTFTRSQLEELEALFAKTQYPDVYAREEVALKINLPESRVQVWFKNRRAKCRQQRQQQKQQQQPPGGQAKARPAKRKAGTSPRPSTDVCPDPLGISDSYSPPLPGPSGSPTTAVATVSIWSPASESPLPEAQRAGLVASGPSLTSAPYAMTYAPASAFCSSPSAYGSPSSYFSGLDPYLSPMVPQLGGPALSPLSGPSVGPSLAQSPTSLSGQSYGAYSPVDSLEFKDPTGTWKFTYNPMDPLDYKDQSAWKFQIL
Sequence of SPIB (Q01892 whole entry): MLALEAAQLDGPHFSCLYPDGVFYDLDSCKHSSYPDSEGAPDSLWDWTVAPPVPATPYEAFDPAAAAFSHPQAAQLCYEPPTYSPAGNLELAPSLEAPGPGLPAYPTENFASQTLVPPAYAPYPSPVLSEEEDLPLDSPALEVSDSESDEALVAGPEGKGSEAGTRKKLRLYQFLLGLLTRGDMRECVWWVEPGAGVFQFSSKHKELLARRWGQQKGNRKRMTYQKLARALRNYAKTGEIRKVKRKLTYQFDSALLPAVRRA

GGTCTT
binding signal (FLI1): 1.14 fold enrichment (6-mer frequency, TF over GST control) | binding signal (ELK1): 1.11 fold enrichment (6-mer frequency, TF over GST control) | binding signal (GABPA): 1.14 fold enrichment (6-mer frequency, TF over GST control) | binding signal (ERG): 1.09 fold enrichment (6-mer frequency, TF over GST control) | binding signal (ELF1): 1.19 fold enrichment (6-mer frequency, TF over GST control) | binding signal (EHF): 1.1 fold enrichment (6-mer frequency, TF over GST control) | binding signal (SPI1): 1.18 fold enrichment (6-mer frequency, TF over GST control) | binding signal (SPIB): 1.23 fold enrichment (6-mer frequency, TF over GST control) | binding signal (ELK3): 1.15 fold enrichment (6-mer frequency, TF over GST control) | binding signal (FEV): 1.07 fold enrichment (6-mer frequency, TF over GST control) | binding signal (ETV5): 1.14 fold enrichment (6-mer frequency, TF over GST control) | binding signal (HSF1): 1.05 fold enrichment (6-mer frequency, TF over GST control) | binding signal (SPIC): 1.02 fold enrichment (6-mer frequency, TF over GST control) | binding signal (ELF4): 1.15 fold enrichment (6-mer frequency, TF over GST control) | binding signal (ELK4): 1.11 fold enrichment (6-mer frequency, TF over GST control) | binding signal (ETV2): 1.08 fold enrichment (6-mer frequency, TF over GST control) | binding signal (ELF3): 1.04 fold enrichment (6-mer frequency, TF over GST control) | binding signal (CRX): 1.15 fold enrichment (6-mer frequency, TF over GST control) | binding signal (ETV1): 1.11 fold enrichment (6-mer frequency, TF over GST control)
